These results are taken from PubChem BioAssay (Tox21).

Results filed as inconclusive are left out. Activity calls are given as the source filed them. Unless noted, the call rests on the fitted dose curve; in most records, active means well fitted curve in the direction sought with a large enough effect in the repeat runs; inconclusive means weak or mixed curves; inactive means no such curve, though single readings can be large; an effect the other way counts as inactive or inconclusive.

The nature of test [1]: qHTS assay to identify small molecule antagonists of the glucocorticoid receptor (GR) signaling pathway - cell viability counter screen (AID 720693; further: nearly all actives have a fitted effect of over 55% in size). (In general: qHTS replaces the single test concentration by a dilution series.)
A short description of test [2]: qHTS assay for identifying genotoxic compounds that show differential cytotoxicity against isogenic chicken DT40 cell lines with known DNA damage response pathways - wild type cell line (AID 743012). Further: nearly all actives have a fitted effect of over 60% in size. Further: potency means the concentration at half of the fitted maximal effect. In a few lines: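 Wild type DT40, 300 cells/well, ~0.5 h settle at 37 C/5% CO2; compounds in DMSO added by pintool; 40 h at 37 C/5% CO2; CellTiter-Glo, 30 min RT; luminescence.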

Test [3] in a line: qHTS assay for identifying genotoxic compounds that show differential cytotoxicity against isogenic chicken DT40 cell lines with known DNA damage response pathways - Rad54/Ku70 mutant cell line (AID 743015). Further: nearly all actives have a fitted effect of over 60% in size. Further: potency means the concentration at half of the fitted maximal effect.
Test [4] can be described thus: qHTS assay to identify small molecule antagonists of the androgen receptor (AR) signaling pathway - cell viability counter screen (AID 743033; further: nearly all actives have a fitted effect of over 45% in size).
Test [5] can be described thus: qHTS assay to identify small molecule antagonists of the androgen receptor (AR) signaling pathway using the MDA cell line - cell viability counter screen (AID 743041; further: nearly all actives have a fitted effect of over 45% in size). In a few lines: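 Viability counter screen run alongside the AR antagonist reporter: cells seeded 5 h before compound, R1881 added, 16 h incubation at 37C without CO2, fluorescent CellTiter-Fluor signal quantified.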

Test [6] in a line: qHTS assay to identify small molecule antagonists of the thyroid receptor (TR) signaling pathway - cell viability counter screen (AID 743064). Further: nearly all actives have a fitted effect of over 50% in size. Further: potency means the concentration at half of the fitted maximal effect. In a few lines:
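Viability of T3-stimulated (1 nM final) GH3.TRE-Luc cells is measured by CellTiter-Fluor fluorescence after 23.5 h compound exposure at 37 °C plus 30 min reagent incubation.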

Test [7] is described as follows: qHTS assay to identify small molecule antagonists of the thyroid receptor (TR) signaling pathway (AID 743065). Further: nearly all actives have a fitted effect of over 55% in size. Further: potency means the concentration at half of the fitted maximal effect. The method in brief:
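GH3.TRE-Luc rat pituitary cells carrying two TR response elements driving luciferase were plated for 4 h, given compound plus 1 nM T3 (final), and incubated 23.5 h at 37 C. ONE-Glo luminescence measured reporter inhibition; CellTiter-Fluor fluorescence tracked cytotoxicity.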

Test [8] has as its system thyroid hormone receptor (rat, GH3 cells). Nature of the test: qHTS assay to identify small molecule agonists of the thyroid receptor (TR) signaling pathway (AID 743066; calls by dose curve).
The target in test [9] is Estrogen receptor (Homo sapiens) (UniProt P03372). Nature of the test: qHTS assay to identify small molecule antagonists of the estrogen receptor alpha (ER-alpha) signaling pathway (AID 743069; active means well fitted curve in the direction sought with a large enough effect in the signal ratio in the repeat runs, not every such curve was filed as active; the % refers to the signal ratio). In a few lines: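 Estradiol-stimulated ER-alpha-UAS-bla HEK293 cells, 18 hr compound exposure at 37C. LiveBLAzer B/G substrate, 2 hr RT, fluorescence read.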
Sequence of Estrogen receptor (Homo sapiens) (P03372 whole entry, looked up): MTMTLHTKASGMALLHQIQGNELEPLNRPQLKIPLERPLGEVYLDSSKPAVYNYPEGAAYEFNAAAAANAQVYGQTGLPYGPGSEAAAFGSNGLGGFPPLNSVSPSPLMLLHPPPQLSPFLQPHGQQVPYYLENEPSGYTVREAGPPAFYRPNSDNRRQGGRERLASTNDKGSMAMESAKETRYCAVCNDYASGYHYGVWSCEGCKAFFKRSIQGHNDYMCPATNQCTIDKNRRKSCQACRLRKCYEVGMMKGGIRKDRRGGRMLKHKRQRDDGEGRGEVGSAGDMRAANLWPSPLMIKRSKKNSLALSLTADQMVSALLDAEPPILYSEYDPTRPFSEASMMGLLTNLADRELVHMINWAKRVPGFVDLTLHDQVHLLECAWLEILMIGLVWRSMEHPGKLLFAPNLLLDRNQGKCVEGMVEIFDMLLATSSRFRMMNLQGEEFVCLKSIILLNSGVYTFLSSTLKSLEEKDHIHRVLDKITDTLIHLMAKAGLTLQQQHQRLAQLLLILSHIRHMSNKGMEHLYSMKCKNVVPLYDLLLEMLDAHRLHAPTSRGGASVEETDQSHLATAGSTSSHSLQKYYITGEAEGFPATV
Test [10] in a line: qHTS assay to identify small molecule antagonists of the estrogen receptor alpha (ER-alpha) signaling pathway - cell viability counter screen (AID 743074; calls by dose curve;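 further: HEK293 cells carrying ER-alpha-UAS-bla reporter stimulated with 17beta-estradiol; nearly all actives have a fitted effect of over 45% in size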).
The target in test [11] is Estrogen receptor (Homo sapiens) (UniProt P03372). Nature of the test: qHTS assay to identify small molecule agonists of the estrogen receptor alpha (ER-alpha) signaling pathway (AID 743075; calls by dose curve;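 further: HEK293 GripTite cells with ER-alpha and UAS-driven beta-lactamase reporter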).
For test [12] the target is unchanged. Kind of test: qHTS assay to identify small molecule agonists of the estrogen receptor alpha (ER-alpha) signaling pathway using the BG1 cell line (AID 743079). Further: nearly all actives have a fitted effect of over 20% in size.
Test [13] in a line: qHTS assay to identify small molecule antagonists of the estrogen receptor alpha (ER-alpha) signaling pathway using the BG1 cell line (AID 743080; calls by dose curve;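 further: BG1 cells stimulated with 17beta-estradiol alongside compound; series mostly up to about 70 µM; nearly all actives have a fitted effect of over 25% in size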). In a few lines: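 After 5 days in phenol-red-free 10% charcoal-stripped FBS medium, BG1-Luc-4E2 cells were seeded, left 24 h at 37 C, co-treated with compounds and 17beta-estradiol for 21.5 h, then assayed for viability and luciferase.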

A short description of test [14]: qHTS assay to identify small molecule antagonists of the estrogen receptor alpha (ER-alpha) signaling pathway using the BG1 cell line - cell viability counter screen (AID 743081).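 Further: compound given together with 17beta-estradiol as the ER stimulus; series mostly up to about 70 µM; nearly all actives have a fitted effect of over 45% in size.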
For test [15], the target named is Aromatase (Homo sapiens) (UniProt P11511). Nature of the test: qHTS assay to identify aromatase inhibitors (AID 743083). Further: series mostly up to about 70 µM; nearly all actives have a fitted effect of over 55% in size.
Sequence of Aromatase (Homo sapiens) (P11511 whole entry, looked up): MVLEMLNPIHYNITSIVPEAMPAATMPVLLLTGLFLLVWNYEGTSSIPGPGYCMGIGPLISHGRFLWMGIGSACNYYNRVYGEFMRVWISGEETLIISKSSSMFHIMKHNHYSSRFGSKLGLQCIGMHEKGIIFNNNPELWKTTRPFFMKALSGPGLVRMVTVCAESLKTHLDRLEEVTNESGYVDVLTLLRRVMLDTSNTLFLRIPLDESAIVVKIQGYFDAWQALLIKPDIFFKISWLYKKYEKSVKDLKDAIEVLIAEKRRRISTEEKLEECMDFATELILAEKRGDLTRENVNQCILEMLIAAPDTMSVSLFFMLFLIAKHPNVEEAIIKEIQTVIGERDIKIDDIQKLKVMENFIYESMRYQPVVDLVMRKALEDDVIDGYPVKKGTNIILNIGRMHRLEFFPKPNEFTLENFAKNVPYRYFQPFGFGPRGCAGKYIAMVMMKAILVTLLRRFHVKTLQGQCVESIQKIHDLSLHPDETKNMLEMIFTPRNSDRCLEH
The target of test [16] is Androgen receptor (Homo sapiens) (UniProt P10275). Nature of the test: qHTS assay to identify small molecule antagonists of the androgen receptor (AR) signaling pathway (AID 743035; active means well fitted inhibition curve with a large enough effect in the signal ratio in the repeat runs, not every such curve was filed as active; the % refers to the signal ratio). The method in brief: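 Fluorescence from a beta-lactamase FRET substrate (LiveBLAzer B/G, 2 h, room temperature) measured inhibition of R1881-stimulated signaling in GeneBLAzer AR-UAS-bla HEK293 cells exposed to compound for 16 h at 37C.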
Sequence of Androgen receptor (Homo sapiens) (P10275 whole entry, looked up): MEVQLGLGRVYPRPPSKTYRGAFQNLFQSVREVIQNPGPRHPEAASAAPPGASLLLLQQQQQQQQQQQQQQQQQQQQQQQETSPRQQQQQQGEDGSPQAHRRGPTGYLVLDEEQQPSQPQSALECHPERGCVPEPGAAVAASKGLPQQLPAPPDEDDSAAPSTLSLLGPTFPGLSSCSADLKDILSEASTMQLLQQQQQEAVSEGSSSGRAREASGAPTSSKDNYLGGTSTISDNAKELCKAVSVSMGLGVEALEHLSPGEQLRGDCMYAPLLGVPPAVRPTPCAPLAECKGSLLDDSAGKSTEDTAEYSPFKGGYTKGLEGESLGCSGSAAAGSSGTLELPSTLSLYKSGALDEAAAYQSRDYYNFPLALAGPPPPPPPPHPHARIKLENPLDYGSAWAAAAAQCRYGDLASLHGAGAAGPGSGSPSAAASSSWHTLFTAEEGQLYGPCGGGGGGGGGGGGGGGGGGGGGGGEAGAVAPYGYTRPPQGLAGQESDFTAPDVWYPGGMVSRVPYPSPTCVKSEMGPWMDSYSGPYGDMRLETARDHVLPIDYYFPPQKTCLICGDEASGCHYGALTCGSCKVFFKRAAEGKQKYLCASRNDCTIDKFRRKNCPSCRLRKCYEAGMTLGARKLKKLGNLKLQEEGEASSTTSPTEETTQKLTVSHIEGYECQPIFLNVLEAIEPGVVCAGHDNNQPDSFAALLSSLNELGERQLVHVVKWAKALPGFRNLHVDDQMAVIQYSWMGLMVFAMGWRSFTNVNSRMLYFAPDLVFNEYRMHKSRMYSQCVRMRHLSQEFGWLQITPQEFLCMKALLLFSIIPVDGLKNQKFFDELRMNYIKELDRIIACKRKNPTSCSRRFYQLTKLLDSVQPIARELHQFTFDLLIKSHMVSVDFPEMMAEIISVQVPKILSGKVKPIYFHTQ

Test [17] has the same target. Nature of the test: qHTS assay to identify small molecule agonists of the androgen receptor (AR) signaling pathway (AID 743036; active means well fitted activation curve with a large enough effect in the signal ratio in the repeat runs, with a control signal flat, not every such curve was filed as active; the % refers to the signal ratio). The method in brief:
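Screening used 2,000 AR-bla HEK293 cells per well, treated 16 h at 37C with test compounds in DMSO alongside positive and DMSO-only controls; beta-lactamase activity was then read by LiveBLAzer B/G FRET fluorescence after 2 h at room temperature.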

Test [18] shares this target. Nature of the test: qHTS assay to identify small molecule agonists of the androgen receptor (AR) signaling pathway using the MDA cell line (AID 743040; further: nearly all actives have a fitted effect of over 20% in size). The method in brief: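 Luminescence from ONE-Glo, read after 30 min at room temperature, reflects MMTV-driven luciferase in MDA-kb2 cells (AR- and GR-responsive). Treatment lasted 16 h at 37C, 0% CO2.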
The target is the same in test [19]. Kind of test: qHTS assay to identify small molecule antagonists of the androgen receptor (AR) signaling pathway using the MDA cell line (AID 743042; further: nearly all actives have a fitted effect of over 55% in size). In a few lines: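 MDA-kb2 cells (human breast carcinoma, stably carrying an MMTV-luciferase reporter responsive to AR and GR) were plated at 3,000 cells/well and preincubated 5 hr at 37C, then given compound plus R1881 agonist for 16 h. ONE-Glo luminescence was read.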

`CC(C)C(=O)OC/C=C/c1ccccc1`: the result in [1], in [4], in [8], in test [11] and in test [13] was inactive. For the same molecule, the Potency result in test [2], in test [3], in [5], in test [6], in [7] and in [9] was “inactive” each time. Besides, the Potency entry in test [10], in test [12], in test [14] and in test [15] was “inactive” each time.
As for `CNCCC(Oc1ccccc1OC)c1ccccc1` (centres undefined), the molecule was called inactive in test [1], in [4], in test [8], in test [11] and in test [13]. In addition, the Potency in test [2] is 26.6 µM (active). Also, the Potency result in test [9], in [10], in test [12], in test [14] and in [15] was “inactive” in each case.
Consider `CCN(O)CC`, for which the outcome in test [1], in test [4] and in [8] was inactive. Moreover, the Potency entry in [2], in test [3], in test [5], in [6], in test [7] and in [10] was “inactive” each time. Besides, the Potency entry in test [14] and in test [15] was “inactive” throughout.
As for `CN1CCN(c2c(F)cc3c(=O)c(C(=O)O)cn4c3c2SCC4)CC1`, the result in [1], in test [4], in test [8], in test [11] and in test [13] was inactive. Also, the Potency in test [2] was 10.6 µM (active). Moreover, the Potency entry in [6], in test [7], in test [9], in test [10], in test [12] and in test [14] was “inactive” throughout. Further, the Potency entry in test [15] is “inactive”.
Take `CCN(CC)C(=O)N(CC)CC`: the molecule was classed as inactive in test [1], in [4] and in [8]. Also, the Potency entry in [2], in [5], in test [6], in test [7], in [10] and in test [14] was “inactive” each time. In test [15], the Potency entry is “inactive”.
As to `O=CCCc1ccccc1`, the outcome in test [1], in test [4] and in [8] was inactive. Also, the Potency result in test [2], in [5], in [7], in [14] and in test [15] was “inactive” each time.
`O=C1Nc2ccc([N+](=O)[O-])cc2C1=O`: the molecule was called inactive in [1], in [4] and in [8]. Moreover, the Potency entry in [2], in test [3], in test [6], in [7] and in test [10] was “inactive” in each case.
Turning to `CN1CCN(C2=Nc3cc(F)ccc3Cc3ccccc32)CC1`, the molecule was called inactive in test [1], in test [4], in test [17], in test [19], in test [8] and in test [11]. Further, the molecule was classed as inactive in [13]. The Potency in [2] was 11.9 µM (active); in test [3], 23.7 µM (active); in [6], 11.9 µM (active); in test [7], 13.3 µM (active). For the same molecule, the Potency entry in test [16], in test [18], in test [5], in [9], in test [10] and in test [14] was “inactive” in each case. Moreover, the Potency entry in test [15] is “inactive”.
As for `COc1ccc(S(=O)(=O)Nc2nnc(CC(C)C)s2)cc1`, the result in [1], in test [4], in test [8], in test [11] and in test [13] was inactive. Besides, the Potency result in test [2], in test [3], in test [7], in test [9], in test [10] and in test [12] was “inactive” in each case. Besides, the Potency entry in [14] and in test [15] was “inactive” throughout.
For `Cc1c(N)cccc1N`, the outcome in test [1], in test [4] and in test [8] was inactive. Also, the Potency entry in test [2], in test [7], in [10] and in test [14] was “inactive” throughout. Also, the Potency in test [3] was 14 µM (active).
Regarding `Cc1cc(S(=O)(=O)O)c(N)cc1Cl`, the result in test [1], in test [4], in [17], in test [19], in [8] and in test [11] was inactive. Besides, the outcome in [13] was inactive. Besides, the Potency result in [2], in test [3], in test [16], in [18], in [5] and in test [6] was “inactive” throughout. In addition, the Potency entry in test [7], in test [9], in test [10], in test [12], in [14] and in [15] was “inactive” each time.
